Data from PubChem BioAssay (Tox21).
Inconclusive results are not listed. Calls of active or inactive are those of the source. Unless noted, calls come from the whole dose curve; as a rule, active = well fitted curve in the direction sought with a large enough effect in the repeat runs; inconclusive = weak or mixed curves; inactive = no such curve, though single readings can be large; an effect the other way counts as inactive or inconclusive.

Tests used:
[1] = qHTS assay to identify aromatase inhibitors - cell viability counter screen (AID 743084);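 note: cells stimulated with testosterone during compound exposure; nearly all actives have a fitted effect of over 55% in size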
[2] = target: Aryl hydrocarbon receptor (Homo sapiens) (UniProt P35869); experiment: qHTS assay to identify small molecule that activate the aryl hydrocarbon receptor (AhR) signaling pathway (AID 743085);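 note: HG2L7.5c1 human HepG2 liver cells with stably integrated DRE-driven firefly reporter; series mostly up to about 70 µM; nearly all actives have a fitted effect of over 15% in size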
Aryl hydrocarbon receptor (Homo sapiens), sequence (P35869 whole entry, looked up): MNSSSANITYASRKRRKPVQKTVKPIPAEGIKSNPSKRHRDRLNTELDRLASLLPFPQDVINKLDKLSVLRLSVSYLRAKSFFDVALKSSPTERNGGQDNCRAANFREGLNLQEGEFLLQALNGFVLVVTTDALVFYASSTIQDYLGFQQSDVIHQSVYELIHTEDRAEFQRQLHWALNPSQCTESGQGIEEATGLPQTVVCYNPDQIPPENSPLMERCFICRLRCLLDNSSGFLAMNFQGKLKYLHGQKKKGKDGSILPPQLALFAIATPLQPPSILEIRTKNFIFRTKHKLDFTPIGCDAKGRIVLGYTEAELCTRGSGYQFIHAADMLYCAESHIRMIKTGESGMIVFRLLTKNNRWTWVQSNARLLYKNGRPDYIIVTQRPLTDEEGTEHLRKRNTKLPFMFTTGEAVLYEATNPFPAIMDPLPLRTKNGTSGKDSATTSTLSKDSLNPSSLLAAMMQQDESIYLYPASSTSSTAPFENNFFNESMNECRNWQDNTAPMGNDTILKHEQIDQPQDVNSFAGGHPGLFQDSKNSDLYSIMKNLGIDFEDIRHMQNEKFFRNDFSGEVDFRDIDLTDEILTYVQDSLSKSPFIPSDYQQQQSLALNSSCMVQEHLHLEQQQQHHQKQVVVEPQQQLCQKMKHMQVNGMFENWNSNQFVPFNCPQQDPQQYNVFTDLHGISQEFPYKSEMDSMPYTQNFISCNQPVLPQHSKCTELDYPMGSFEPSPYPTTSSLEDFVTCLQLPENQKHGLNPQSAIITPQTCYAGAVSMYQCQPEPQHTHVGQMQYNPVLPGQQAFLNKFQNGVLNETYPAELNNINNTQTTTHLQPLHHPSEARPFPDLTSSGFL
Summary of the method: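 AhR agonist activity is inferred from enhanced light output of a DRE-controlled firefly luciferase reporter in HepG2 cells, measured with ONE-Glo following 24 h treatment at 37C.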

[3] = qHTS assay to identify small molecule that activate the aryl hydrocarbon receptor (AhR) signaling pathway - cell viability counter screen (AID 743086);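 note: HepG2 liver cells carrying the AhR DRE luciferase reporter; series mostly up to about 70 µM; nearly all actives have a fitted effect of over 45% in size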
Summary of the method: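 HepG2-AhR-luc (HG2L7.5c1) cells, 4000/well, were preincubated 5 h at 37C, exposed to compound in qHTS format for 24 hr at 37C, then given CellTiter-Fluor for 30 min; viability was read as fluorescence in the reporter wells.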

[4] = target: Peroxisome proliferator-activated receptor gamma (Homo sapiens) (UniProt P37231); experiment: qHTS assay to identify small molecule agonists of the peroxisome proliferator-activated receptor gamma (PPARg) signaling pathway (AID 743094; active = well fitted activation curve with a large enough effect in the signal ratio in the repeat runs, not every such curve was filed as active; the % refers to the signal ratio)
Peroxisome proliferator-activated receptor gamma (Homo sapiens), sequence (P37231 whole entry, looked up): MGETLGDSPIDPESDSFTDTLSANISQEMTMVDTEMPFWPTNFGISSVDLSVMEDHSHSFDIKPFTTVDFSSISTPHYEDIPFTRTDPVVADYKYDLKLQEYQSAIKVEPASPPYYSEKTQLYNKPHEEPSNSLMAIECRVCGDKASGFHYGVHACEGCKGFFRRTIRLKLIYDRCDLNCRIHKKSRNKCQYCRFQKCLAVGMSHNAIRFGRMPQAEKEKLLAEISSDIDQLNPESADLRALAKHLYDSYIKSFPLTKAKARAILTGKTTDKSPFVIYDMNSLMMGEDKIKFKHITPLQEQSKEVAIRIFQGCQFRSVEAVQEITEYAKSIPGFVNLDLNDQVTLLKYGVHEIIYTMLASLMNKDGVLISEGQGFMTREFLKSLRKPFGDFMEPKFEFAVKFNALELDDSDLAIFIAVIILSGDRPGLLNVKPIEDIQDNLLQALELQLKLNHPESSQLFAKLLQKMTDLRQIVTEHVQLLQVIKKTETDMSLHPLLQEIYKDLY
Summary of the method: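 Agonist activity was taken from a beta-lactamase reporter (FRET substrate, 1 h at room temperature) in HEK293H cells carrying a PPARg UAS-bla construct. Compounds in DMSO were incubated 17 h at 37C after a 5 h cell pre-incubation.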

[5] = target: Peroxisome proliferator-activated receptor gamma (Homo sapiens) (UniProt P37231); experiment: qHTS assay to identify small molecule antagonists of the peroxisome proliferator-activated receptor gamma (PPARg) signaling pathway (AID 743191; calls by dose curve; note: series mostly up to about 63 µM; nearly all actives have a fitted effect of over 30% in size)
Summary of the method: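 GeneBLAzer PPARg UAS-bla HEK293H cells carrying a UAS-driven beta-lactamase reporter were plated at 3000 cells/well, preincubated 5 h at 37C, then given compound for 17 h at 37C; LiveBLAzer B/G FRET substrate was read after 1 h at room temperature.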

[6] = qHTS assay to identify small molecule antagonists of the peroxisome proliferator-activated receptor gamma (PPARg) signaling pathway - cell viability counter screen (AID 743194); note: nearly all actives have a fitted effect of over 55% in size
Summary of the method: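 PPARg-UAS-bla HEK293H cells were plated, rested 5 h at 37 C, then treated with compounds plus rosiglitazone (50 nM final) for 17 h at 37 C; viability was then read by CellTiter-Glo luminescence after 30 min at room temperature.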

[7] = qHTS assay for small molecule agonists of the antioxidant response element (ARE) signaling pathway (AID 743202; active = well fitted activation curve with a large enough effect in the signal ratio in the repeat runs, not every such curve was filed as active; the % refers to the signal ratio)
Summary of the method: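 Steps: seed ARE-bla HepG2 cells (2,000/well); incubate 5 h at 37 C; add compounds by pin tool; incubate 16 h at 37 C; add FRET substrate; read fluorescence after 2 h at RT.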

[8] = qHTS assay for small molecule agonists of the antioxidant response element (ARE) signaling pathway - cell viability counter screen (AID 743203; calls by dose curve; note: nearly all actives have a fitted effect of over 55% in size)
Summary of the method: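 Viability counter screen: CellTiter-Glo luminescence, read after 30 min at room temperature, in ARE-bla HepG2 wells. Compound exposure lasted 16 h at 37C/5% CO2, following a 5 h pre-incubation of the cells after plating.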

[9] = qHTS assay for small molecule activators of the heat shock response signaling pathway - cell viability counter screen (AID 743209); note: nearly all actives have a fitted effect of over 50% in size
Summary of the method: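 Cytotoxicity counter screen run in the same wells as the heat-shock bla reporter assay: HeLa HSE-bla cells, 5 h compound exposure at 37 C, viability read by CellTiter-Glo luminescence.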

[10] = qHTS assay for small molecule activators of the heat shock response signaling pathway (AID 743210; active = well fitted activation curve with a large enough effect in the signal ratio in the repeat runs, with a control signal flat, not every such curve was filed as active; the % refers to the signal ratio;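 note: HeLa cells with beta-lactamase reporter driven by heat shock elements; series mostly up to about 63 µM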)
Summary of the method: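 Activation of heat shock element-controlled beta-lactamase expression is measured in HeLa cells by LiveBLAzer FRET fluorescence, with compound exposure lasting 5 h at 37 C and substrate loading 2.5 h at room temperature.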

[11] = qHTS assay to identify small molecule agonists of the peroxisome proliferator-activated receptor delta (PPARd) signaling pathway - cell viability counter screen (AID 743211); note: nearly all actives have a fitted effect of over 55% in size
Summary of the method: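 qHTS cell viability: PPARd-bla HEK293H; 17 h cpd, 37C; CellTiter-Glo, luminescence at 30 min RT.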

[12] = qHTS assay to identify small molecule antagonists of the peroxisome proliferator-activated receptor delta (PPARd) signaling pathway - cell viability counter screen (AID 743213); note: nearly all actives have a fitted effect of over 50% in size
Summary of the method: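 Viability counter-screen, qHTS format: PPARd-bla HEK293H, L165041 300 nM final, 17 h compound exposure at 37 C, CellTiter-Glo luminescence after 30 min RT.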

[13] = target: Peroxisome proliferator-activated receptor delta (Homo sapiens) (UniProt Q03181); experiment: qHTS assay to identify small molecule antagonists of the peroxisome proliferator-activated receptor delta (PPARd) signaling pathway (AID 743215; active = well fitted inhibition curve with a large enough effect in the signal ratio in the repeat runs, not every such curve was filed as active; the % refers to the signal ratio;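 note: cells stimulated with agonist L165041 at 300 nM final during compound exposure; series mostly up to about 62 µM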)
Peroxisome proliferator-activated receptor delta (Homo sapiens), sequence (Q03181 whole entry, looked up): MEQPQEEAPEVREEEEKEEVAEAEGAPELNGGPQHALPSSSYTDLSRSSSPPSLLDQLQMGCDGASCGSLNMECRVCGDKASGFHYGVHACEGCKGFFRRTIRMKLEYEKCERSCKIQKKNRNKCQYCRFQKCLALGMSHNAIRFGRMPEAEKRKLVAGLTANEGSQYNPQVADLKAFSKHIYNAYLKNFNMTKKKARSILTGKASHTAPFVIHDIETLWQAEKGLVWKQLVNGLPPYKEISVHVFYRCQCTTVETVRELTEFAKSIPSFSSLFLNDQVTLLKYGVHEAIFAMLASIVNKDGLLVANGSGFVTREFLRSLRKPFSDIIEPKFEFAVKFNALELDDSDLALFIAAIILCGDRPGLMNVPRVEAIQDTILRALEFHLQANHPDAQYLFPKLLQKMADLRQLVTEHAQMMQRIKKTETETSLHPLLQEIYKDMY
Summary of the method: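 Agonist L165041 (300 nM final) added with compound to PPARd-bla HEK293H UAS-bla reporter cells; 17 h incubation at 37 C. Read-out: LiveBLAzer FRET substrate, 2 h at room temperature, fluorescence intensity.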

[14] = qHTS assay to identify small molecule agonists of the farnesoid-X-receptor (FXR) signaling pathway - cell viability counter screen (AID 743218); note: nearly all actives have a fitted effect of over 45% in size
Summary of the method: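 Viability counter screen in the same wells: CellTiter-Glo luminescence, 30 min room-temperature incubation, measured after the beta-lactamase read. Cells were GeneBLAzer FXR-UAS-bla HEK 293T, compound-treated 16 h at 37C.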

[15] = target: Bile acid receptor (Homo sapiens) (UniProt Q96RI1); experiment: qHTS assay to identify small molecule agonists of the farnesoid-X-receptor (FXR) signaling pathway (AID 743220; active = well fitted activation curve with a large enough effect in the signal ratio in the repeat runs, not every such curve was filed as active; the % refers to the signal ratio)
Bile acid receptor (Homo sapiens), sequence (Q96RI1 whole entry, looked up): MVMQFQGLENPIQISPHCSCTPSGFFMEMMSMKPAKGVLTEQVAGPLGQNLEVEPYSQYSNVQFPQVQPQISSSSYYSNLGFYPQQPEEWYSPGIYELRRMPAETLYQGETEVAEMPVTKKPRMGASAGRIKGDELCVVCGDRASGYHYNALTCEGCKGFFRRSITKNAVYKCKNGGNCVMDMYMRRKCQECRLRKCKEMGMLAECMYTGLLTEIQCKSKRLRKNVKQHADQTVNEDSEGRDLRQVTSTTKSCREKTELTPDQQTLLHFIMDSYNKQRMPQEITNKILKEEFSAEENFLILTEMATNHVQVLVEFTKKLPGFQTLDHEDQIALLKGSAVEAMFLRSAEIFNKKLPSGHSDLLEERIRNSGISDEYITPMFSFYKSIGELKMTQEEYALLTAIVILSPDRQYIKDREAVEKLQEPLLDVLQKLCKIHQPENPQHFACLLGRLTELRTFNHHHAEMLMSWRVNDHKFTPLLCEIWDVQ
Summary of the method: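 FXR-UAS-bla HEK 293T cells carrying a UAS-driven beta-lactamase reporter were plated for 5 h at 37C/5% CO2, then exposed to DMSO-dissolved Tox21 10K compounds for 16 h at 37C. A LiveBLAzer B/G FRET substrate was loaded for 2 h at room temperature before fluorescence reading.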

[16] = qHTS assay to identify small molecule antagonists of the farnesoid-X-receptor (FXR) signaling pathway - cell viability counter screen (AID 743221; active = well fitted cell-killing curve with a large enough effect in the repeat runs, not every such curve was filed as active; note: nearly all actives have a fitted effect of over 50% in size)
Summary of the method: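 After a 5 h settling period, FXR-bla HEK 293T cells receive compound and chenodeoxycholic acid (50 uM final) and incubate 16 h at 37 C; CellTiter-Glo luminescence, read after 30 min at room temperature, reports cell viability.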

[17] = target: Vitamin D3 receptor (Homo sapiens) (UniProt P11473); experiment: qHTS assay to identify small molecule agonists of the vitamin D receptor (VDR) signaling pathway (AID 743222; calls by dose curve)
Vitamin D3 receptor (Homo sapiens), sequence (P11473 whole entry, looked up): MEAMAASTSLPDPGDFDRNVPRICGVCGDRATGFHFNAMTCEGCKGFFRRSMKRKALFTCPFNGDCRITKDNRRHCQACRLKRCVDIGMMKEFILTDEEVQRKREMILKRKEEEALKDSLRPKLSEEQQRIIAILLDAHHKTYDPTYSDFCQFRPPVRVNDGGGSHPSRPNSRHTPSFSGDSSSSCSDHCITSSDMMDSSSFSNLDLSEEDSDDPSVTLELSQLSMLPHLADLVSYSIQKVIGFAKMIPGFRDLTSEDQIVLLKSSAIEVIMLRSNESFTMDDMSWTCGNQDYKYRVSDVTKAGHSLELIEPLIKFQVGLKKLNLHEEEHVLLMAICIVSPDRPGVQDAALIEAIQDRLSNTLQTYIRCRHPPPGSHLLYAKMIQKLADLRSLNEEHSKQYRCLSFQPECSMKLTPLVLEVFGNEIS
Summary of the method: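 Agonist mode, beta-lactamase reporter: fluorescence from LiveBLAzer B/G FRET substrate (2 h, room temperature) read after 16 h compound treatment at 37 C of VDR-bla cells, which were pre-incubated 4 h after seeding.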

[18] = target: Vitamin D3 receptor (Homo sapiens) (UniProt P11473); experiment: qHTS assay to identify small molecule antagonists of the vitamin D receptor (VDR) signaling pathway (AID 743223; active = well fitted inhibition curve with a large enough effect in the signal ratio in the repeat runs, not every such curve was filed as active; the % refers to the signal ratio)
Summary of the method: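 Reporter line VDR-bla; stimulus 1alpha,25-(OH)2 vitamin D3, 3 nM final; compound co-addition, 16 h 37C/5% CO2; LiveBLAzer B/G substrate 2 h RT; fluorescence intensity.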

[19] = target: Peroxisome proliferator-activated receptor delta (Homo sapiens) (UniProt Q03181); experiment: qHTS assay to identify small molecule agonists of the peroxisome proliferator-activated receptor delta (PPARd) signaling pathway (AID 743212; calls by dose curve)
Summary of the method: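 Cells expressing a UAS-driven beta-lactamase reporter (PPARd-bla HEK293H) were given test compounds after a 5 h settle and kept at 37 C. Reporter activity was then measured as FRET fluorescence using LiveBLAzer B/G substrate.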

[20] = target: Bile acid receptor (Homo sapiens) (UniProt Q96RI1); experiment: qHTS assay to identify small molecule antagonists of the farnesoid-X-receptor (FXR) signaling pathway (AID 743217; active = well fitted inhibition curve with a large enough effect in the signal ratio in the repeat runs, not every such curve was filed as active; the % refers to the signal ratio)
Summary of the method: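 Antagonist mode: chenodeoxycholic acid at 50 uM final stimulates a UAS-driven beta-lactamase reporter in HEK 293T FXR-bla cells during 16 h, 37C compound exposure. Read-out is FRET substrate fluorescence after 2 h at room temperature.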
% is set by controls: 0 for no effect and ±100 for the full control effect.

CCCCC(CC)COC(=O)CCCCC(=O)OCC(CC)CCCC (stereo not drawn)
inactive: Potency [1] | Potency [2] | outcome [3] | outcome [4] | outcome [5] | outcome [6] | Potency [7] | outcome [8] | outcome [9] | Potency [10] | outcome [11] | outcome [12] | Potency [13] | Potency [14] | outcome [15] | Potency [16] | outcome [17] | outcome [18]

CCC(O)OCCCOC (stereo not drawn)
inactive: Potency [1] | Potency [2] | outcome [3] | outcome [4] | outcome [5] | outcome [6] | Potency [7] | outcome [9] | Potency [10] | outcome [11] | outcome [19] | outcome [12] | Potency [13] | Potency [14] | Potency [16] | outcome [17] | outcome [18]

CCCC(C)=O
inactive: Potency [1] | Potency [2] | outcome [3] | outcome [4] | outcome [5] | outcome [6] | Potency [7] | outcome [9] | Potency [10] | outcome [11] | outcome [12] | Potency [13] | Potency [14] | outcome [15] | Potency [16]

Cc1occc(=O)c1O
inactive: Potency [1] | Potency [2] | outcome [3] | outcome [4] | outcome [5] | outcome [6] | Potency [7] | outcome [8] | outcome [9] | Potency [10] | outcome [11] | outcome [12] | Potency [14] | Potency [16] | outcome [17] | outcome [18]

CCN(CC)CCCC(C)Nc1ccnc2cc(Cl)ccc12 (stereo not drawn)
inactive: Potency [1] | Potency [2] | outcome [3] | outcome [4] | outcome [5] | outcome [6] | activation [7] -11.9% [at 8.36 µM] | outcome [9] | Potency [10] | outcome [11] | viability change, negative = cytotoxic [12] -17.6% [at 6.26 µM] | Potency [13] | Potency [14] | Potency [16] | outcome [17] | activity change, negative = inhibition [18] 1.54% [at 6.95 µM]

C=C(C)C(=O)O[C@H]1C[C@@H]2CC[C@@]1(C)C2(C)C
inactive: Potency [1] | Potency [2] | outcome [3] | outcome [4] | outcome [5] | outcome [6] | Potency [7] | outcome [8] | outcome [9] | Potency [10] | outcome [11] | outcome [12] | Potency [13] | Potency [14] | Potency [16] | outcome [17] | outcome [18]

OC[C@H]1O[C@@](CO)(O[C@H]2O[C@H](CO)[C@@H](O)[C@H](O)[C@H]2O)[C@@H](O)[C@@H]1O
inactive: Potency [1] | Potency [2] | outcome [3] | outcome [4] | outcome [5] | outcome [6] | Potency [7] | outcome [8] | outcome [9] | Potency [10] | outcome [11] | outcome [12] | Potency [13] | Potency [14] | outcome [15] | Potency [16]

CC(=O)Nc1ccccc1
inactive: Potency [1] | Potency [2] | outcome [3] | outcome [4] | outcome [5] | Potency [7] | outcome [8] | outcome [9] | Potency [10] | outcome [11] | outcome [19] | outcome [12] | Potency [13] | Potency [14] | outcome [15] | Potency [16] | outcome [17]

O=C=NCCCCCCN=C=O
inactive: Potency [1] | Potency [2] | outcome [3] | outcome [4] | outcome [5] | outcome [6] | Potency [7] | outcome [8] | outcome [9] | Potency [10] | outcome [11] | outcome [12] | Potency [13] | Potency [14] | outcome [15] | Potency [16] | outcome [17] | outcome [18]

CCCCCCCCCCCCc1ccccc1
inactive: Potency [1] | Potency [2] | outcome [3] | outcome [4] | outcome [5] | outcome [6] | Potency [7] | outcome [8] | outcome [9] | Potency [10] | outcome [11] | outcome [12] | Potency [13] | outcome [20] | Potency [14] | outcome [15] | Potency [16] | outcome [17] | outcome [18]

COc1ccc(Nc2ccccc2)c(C)c1
inactive: Potency [1] | Potency [2] | outcome [3] | outcome [4] | outcome [5] | outcome [6] | Potency [7] | outcome [8] | outcome [9] | Potency [10] | outcome [11] | Potency [13] | Potency [14] | Potency [16]

CCOC(=O)NNc1nncc2ccccc12
inactive: Potency [1] | Potency [2] | outcome [3] | outcome [4] | outcome [5] | outcome [6] | Potency [7] | outcome [9] | Potency [10] | outcome [11] | outcome [19] | outcome [12] | Potency [13] | outcome [20] | outcome [15] | Potency [16] | outcome [17] | outcome [18]

O=C(O)c1ccc(C(=O)O)cc1
inactive: Potency [1] | Potency [2] | outcome [3] | outcome [4] | outcome [5] | outcome [6] | Potency [7] | outcome [8] | outcome [9] | Potency [10] | outcome [11] | outcome [12] | Potency [13] | Potency [14] | Potency [16] | outcome [17] | outcome [18]

OCC(CO)(CBr)CBr
inactive: Potency [1] | Potency [2] | outcome [3] | outcome [4] | outcome [5] | Potency [7] | outcome [8] | outcome [9] | Potency [10] | outcome [11] | outcome [19] | outcome [12] | Potency [13] | Potency [14] | outcome [15] | Potency [16]

CCCCCCCCCCCCS
inactive: Potency [1] | Potency [2] | outcome [3] | outcome [4] | outcome [5] | outcome [6] | Potency [7] | outcome [8] | outcome [9] | Potency [10] | outcome [11] | outcome [19] | outcome [12] | Potency [13] | Potency [14] | Potency [16] | outcome [17] | outcome [18]

COc1ccc(NC(C)=O)cc1N
inactive: Potency [1] | Potency [2] | outcome [3] | outcome [4] | outcome [5] | outcome [6] | Potency [7] | outcome [8] | outcome [9] | Potency [10] | outcome [11] | outcome [12] | Potency [13] | Potency [14] | Potency [16]

Cc1cc(C)c(C)cc1C
inactive: Potency [1] | Potency [2] | outcome [3] | outcome [4] | outcome [5] | outcome [6] | Potency [7] | outcome [9] | Potency [10] | outcome [11] | outcome [12] | Potency [13] | Potency [14] | outcome [15] | Potency [16] | outcome [17]
